Test results from PubChem BioAssay.
Activity calls are given as the source filed them. Unless noted, no rule for the calls is given here.

How the values were obtained:
[1] = compound effects on lung adenocarcinoma cell viability – A549, calcein-AM fluorescence, 48 h, basal, profiling panel (AID 1162); details: higher = more signal; also: test concentration not given here
[2] = compound effects on differentiated 3T3-L1 adipocyte viability – cell-based, 3T3-L1 adipocytes, calcein-AM fluorescence, 48 h, basal, profiling panel (AID 1163); details: 3T3-L1 adipocytes viability, higher = more signal; also: test concentration not given here
[3] = compound effects on hepatocellular carcinoma cell viability – HepG2, calcein-AM fluorescence, 48 h, basal, profiling panel (AID 1164); details: higher = more signal; also: test concentration not given here
[4] = compound effects on multiple myeloma cell viability – MM1S, calcein-AM fluorescence, 48 h, basal, profiling panel (AID 1165); details: higher = more signal;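 also: viability of MM1S multiple myeloma cells under basal unstimulated conditions; test concentration not given here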
[5] = calcein-AM signal in unstimulated myeloma cells – cell-based, calcein-AM fluorescence, 48 h, PK04 Diversity Set, profiling panel (AID 1166); details: RPMI8226 myeloma viability, higher = more signal;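 also: cells grown under basal conditions without added stimulus; test concentration not given here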
[6] = JC-1 mitochondrial signal, unstimulated HepG2 cells – cell-based, JC-1 fluorescence, 24 h, 100 nL compound, profiling panel (AID 1167); details: HepG2 mitochondrial potential, higher = more signal; also: test concentration not given here
[7] = JC-1 mitochondrial signal, unstimulated adipocytes – cell-based, JC-1 fluorescence, 3T3-L1 adipocytes, 24 h, 100 nL compound, profiling panel (AID 1168); details: JC-1 mitochondrial fluorescence, higher = more signal, called active from +8 up or from −8 down; also: test concentration not given here
[8] = JC-1 mitochondrial signal, unstimulated myeloma cells – cell-based, JC-1 fluorescence, RPMI8226, 24 h, 100 nL compound, profiling panel (AID 1169); details: JC-1 mitochondrial potential fluorescence, higher = more signal; also: test concentration not given here
[9] = JC-1 mitochondrial signal, unstimulated MM1S myeloma – cell-based, JC-1 fluorescence, 24 h, 100 nL compound, profiling panel (AID 1170); details: MM1S mitochondrial potential, higher = more signal; also: test concentration not given here
[10] = resazurin metabolic signal in A549 cells – cell-based, resazurin fluorescence, 24 h, PK04 Diversity Set, profiling panel (AID 1171); details: A549 viability, higher = more signal, called active from +8 up or from −8 down; also: test concentration not given here
[11] = resazurin metabolic signal in HepG2 cells – cell-based, resazurin fluorescence, 24 h, PK04 Diversity Set, profiling panel (AID 1172); details: HepG2 viability, higher = more signal; also: test concentration not given here
[12] = budding yeast growth changes without added modifier – OD600, strain BY4716, 24 h, basal condition, primary screen (AID 1173); details: S. cerevisiae BY4716 growth, OD600, 24 h; higher = more signal, called active from +8 up or from −8 down
[13] = viability profiling in MM1S myeloma cells – cell-based, resazurin fluorescence, basal, 24 h, PK04 Diversity Set, profiling panel (AID 1174); details: higher = more signal, called active from +8 up or from −8 down; also: test concentration not given here
[14] = molecular target: Dihydroorotate dehydrogenase (quinone), mitochondrial (Plasmodium falciparum (isolate 3D7)) (UniProt Q08210); assay: inhibition of P. falciparum DHODH – biochemical, C-terminal His tag, absorbance 600 nm, primary screen (AID 1175); details: PfDHODH enzyme, DCIP absorbance 600 nm; higher = more signal, called active from +8 up or from −8 down;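 also: recombinant parasite enzyme with a five histidine tag at its C terminus; test concentration not given here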
Sequence of Dihydroorotate dehydrogenase (quinone), mitochondrial (Plasmodium falciparum (isolate 3D7)) (Q08210 whole entry, looked up): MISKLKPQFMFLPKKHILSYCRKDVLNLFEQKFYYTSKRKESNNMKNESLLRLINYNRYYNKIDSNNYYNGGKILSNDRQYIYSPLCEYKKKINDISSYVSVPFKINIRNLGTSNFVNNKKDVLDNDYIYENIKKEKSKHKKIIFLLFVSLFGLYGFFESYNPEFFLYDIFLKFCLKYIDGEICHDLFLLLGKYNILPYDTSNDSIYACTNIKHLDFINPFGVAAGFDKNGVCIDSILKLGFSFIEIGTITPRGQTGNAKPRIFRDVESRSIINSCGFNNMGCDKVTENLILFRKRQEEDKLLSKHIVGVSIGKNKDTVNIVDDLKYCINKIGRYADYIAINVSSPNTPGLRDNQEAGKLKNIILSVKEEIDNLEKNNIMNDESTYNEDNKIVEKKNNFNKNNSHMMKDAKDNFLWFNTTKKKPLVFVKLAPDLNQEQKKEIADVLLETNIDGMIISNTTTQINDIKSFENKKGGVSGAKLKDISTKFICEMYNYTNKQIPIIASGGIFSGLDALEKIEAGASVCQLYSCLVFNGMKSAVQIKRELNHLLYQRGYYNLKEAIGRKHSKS

[15] = inhibition of PAO1 biofilm formation – strain PAO1, LB-PBS medium, absorbance 600 nm, primary screen (AID 1176); also: test concentration not given here; details: P. aeruginosa PAO1 growth/biofilm, A600, 12 h; higher = more signal
[16] = growth modulation of vineyard yeast isolate – strain RM11-1a, OD600, basal, 24 h, primary screen (AID 1177);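 also: cultures grown under basal conditions with no added stressor; test concentration not given here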; details: S. cerevisiae RM11-1a growth, OD600, 24 h; higher = more signal, called active from +8 up or from −8 down
[17] = growth of efflux-deficient E. coli DRC39 – strain DRC39, OD650, 24 h, E. coli filamentation inducers, primary screen (AID 1178);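 also: growth measured as culture turbidity by optical density at 650 nm; test concentration not given here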; details: E. coli DRC39 acrAB, higher = more signal, called active from +8 up or from −8 down
[18] = growth of efflux-deficient E. coli DRC39 – strain DRC39, OD650, 48 h, E. coli filamentation inducers, primary screen (AID 1179);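 also: screen aims at cell division blockers that make cells filament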; details: E. coli DRC39 delta-acrAB growth, higher = more signal, called active from +8 up or from −8 down
[19] = viability profiling in RPMI8226 myeloma cells – cell-based, resazurin fluorescence, basal, 24 h, PK04 Diversity Set, profiling panel (AID 1180); details: higher = more signal;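 also: RPMI8826 multiple myeloma cell line at 5000 cells per well; test concentration not given here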
[20] = molecular target: E3 ubiquitin-protein ligase XIAP (Homo sapiens) (UniProt P98170); assay: small molecules binding XIAP protein – biophysical, small-molecule microarray, fluorescence 635 nm, primary screen (AID 1181); details: higher = more signal;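 also: score merges 667 nm emission and signal to noise over triplicate slides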
Sequence of E3 ubiquitin-protein ligase XIAP (Homo sapiens) (P98170 whole entry, looked up): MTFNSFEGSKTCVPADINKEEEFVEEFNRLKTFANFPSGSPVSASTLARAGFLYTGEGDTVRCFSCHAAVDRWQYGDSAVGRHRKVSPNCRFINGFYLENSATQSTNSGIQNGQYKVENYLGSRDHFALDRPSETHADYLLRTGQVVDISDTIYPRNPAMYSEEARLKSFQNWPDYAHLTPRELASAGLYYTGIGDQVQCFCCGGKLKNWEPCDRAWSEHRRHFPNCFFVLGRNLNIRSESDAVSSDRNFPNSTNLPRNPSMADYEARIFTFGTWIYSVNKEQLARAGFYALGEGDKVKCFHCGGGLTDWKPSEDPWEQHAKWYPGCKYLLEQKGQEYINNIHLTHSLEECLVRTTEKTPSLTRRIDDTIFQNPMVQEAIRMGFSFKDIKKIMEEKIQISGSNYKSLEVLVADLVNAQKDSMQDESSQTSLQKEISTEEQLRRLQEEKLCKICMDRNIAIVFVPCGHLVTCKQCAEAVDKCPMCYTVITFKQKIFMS

SMILES | z-score [1] | z-score [2] | z-score [3] | z-score [4] | z-score [5] | z-score [6] | z-score [7] | z-score [8] | z-score [9] | z-score [10] | z-score [11] | z-score [12] | z-score [13] | composite z-score [14] | z-score [15] | z-score [16] | z-score [17] | z-score [18] | z-score [19] | composite z-score [20]
CCOc1cc(C(O)C2C=CC3C(=O)N(C)C(=O)C3N2Nc2ccccc2)ccc1O (stereo not given) | -0.157 | -0.0778 | -0.243 | -2.21 | -0.429 | -1.48 | -0.725 (inactive) | -0.868 | -0.536 | -0.0004 (inactive) | -0.687 | 1.11 (inactive) | -0.328 (inactive) | 0.684 (inactive) | 0.807 (inactive) | 2.32 (inactive) | -0.501 (inactive) | -0.861 (inactive) | -0.323 | 0.312
C=CCC(OC(C)=O)[C@@H]1[C@@H](N(Cc2cccc3ccccc23)C(=O)c2cccc3ccccc23)c2cc(OCCCO)ccc2N1C(=O)c1ccc(-c2ccccc2)cc1 (stereo not given in full) | -0.545 | 0.511 | 0.571 | 0.425 | 0.0712 | 1.61 | -0.632 (inactive) | 0.72 | -0.177 | -0.227 (inactive) | -0.333 | 0.134 (inactive) | -1 (inactive) | 0.136 (inactive) | -0.309 (inactive) | -0.56 (inactive) | 0.161 (inactive) | -0.123 (inactive) | -0.569 | -0.232
CCCCCCc1nc(C2CC2)cc2c1[Si](C(C)C)(C(C)C)O[C@H]2c1ccccc1 | -0.036 | -0.177 | -0.106 | -0.892 | -0.517 | -1.09 | -0.731 (inactive) | 0.573 | 0.0835 | 0.254 (inactive) | -0.868 | 0.391 (inactive) | -0.749 (inactive) | 0.423 (inactive) | 0.0672 (inactive) | -0.553 (inactive) | -0.476 (inactive) | -0.594 (inactive) | -0.249 | -0.0872
COc1cc2c(cc1OC)CN(C(=O)[C@@H]1[C@H]3C(=O)O[C@H](c4ccccc4)[C@H](c4ccccc4)N3[C@H](c3ccc(OCCO)cc3)[C@@]13C(=O)Nc1ccccc13)CC2 | 1.47 | 1.04 | 1.35 | 0.48 | 0.834 | -0.221 | 0.876 (inactive) | -0.592 | -1.17 | 0.319 (inactive) | -0.44 | 1.39 (inactive) | -1.54 (inactive) | -1.09 (inactive) | 3.15 (inactive) | 4.05 (inactive) | 0.144 (inactive) | 0.919 (inactive) | -0.0976 | -0.0763
CN1C(=O)C2C=CC(C(O)COCc3ccccc3)N(N(c3ccccc3)c3ccccc3)C2C1=O (stereo not given) | 1.52 | -1.5 | 0.688 | -3.79 | -3.67 | 0.0589 | -1.12 (inactive) | -0.974 | -1.34 | 0.419 (inactive) | 0.669 | -2.9 (inactive) | -0.902 (inactive) | -0.0748 (inactive) | 1.04 (inactive) | 0.591 (inactive) | 0.202 (inactive) | 0.0087 (inactive) | -0.861 | 0.0537
Cc1ccc(S[C@]2(C(=O)O)CC(=O)N(Cc3ccccc3Cl)[C@@H]2c2ccc(CO)cc2I)cc1 | -0.794 | -0.551 | -0.828 | -2.94 | -2.92 | -0.508 | -1.14 (inactive) | -0.615 | -0.589 | 0.459 (inactive) | 0.457 | -3.19 (inactive) | -3.07 (inactive) | 0.297 (inactive) | 1.15 (inactive) | -0.78 (inactive) | 0.0071 (inactive) | -0.26 (inactive) | -2.19 | -0.0388
CCCCCCCCCCC(O)C1C=CC2C(=O)N(C)C(=O)C2N1NC(=O)OC(C)(C)C (stereo not given) | -3.85 | 0.0766 | -5.09 | -3.91 | -4.14 | -3.31 | -0.464 (inactive) | -0.946 | -2.37 | -3.67 (inactive) | -5.01 | -5.22 (inactive) | -4.74 (inactive) | 1.1 (inactive) | 0.0337 (inactive) | 1.05 (inactive) | -0.235 (inactive) | -1.45 (inactive) | -5.64 | 0.109
CO[C@H]1O[C@H](CO)[C@@H](OC(=O)Nc2ccccc2-c2ccccc2)[C@H](OC(=O)Nc2ccc3c(c2)OCO3)[C@H]1OC(=O)Nc1ccc2c(c1)OCO2 | 0.673 | -0.31 | -0.521 | -1.02 | -2.75 | 0.844 | 1.48 (inactive) | -1.01 | 0.823 | 0.262 (inactive) | -0.396 | 1.66 (inactive) | -0.262 (inactive) | -0.763 (inactive) | 3.65 (inactive) | 2.5 (inactive) | 1.2 (inactive) | 0.0265 (inactive) | -0.564 | 0.25
C[N+](C)(C)CCCCCCNC(=O)[C@H]1C[C@H]2C(=O)N[C@@H](Cc3ccccc3)C(=O)N2[C@H]1c1ccc(O)cc1 | -0.367 | -1.42 | 0.557 | 0.401 | 0.757 | -0.216 | 0.508 (inactive) | 0.21 | -0.79 | -0.0203 (inactive) | -0.324 | 0.119 (inactive) | 0.13 (inactive) | -0.673 (inactive) | -0.546 (inactive) | -0.0281 (inactive) | 0.962 (inactive) | 1.3 (inactive) | 0.201 | -0.162
